# Measured values reported in PubChem BioAssay (NCATS).
# Activity calls are given as the source filed them. The call rests on the fitted dose curve.
# Test: Cell Proliferation Assay Versus the ED40515 IL2 Independent ATL cell lines (AID 1053194)
# Details: ED40515 IL2-independent ATL cells
# From the text: Adult T-cell leukemia (ATL) develops in individuals infected with human T-cell lymphotropic virus-1 (HTLV-1). Clinically, ATL is subclassified into four subtypes: smoldering, chronic, lymphomatous, and acute. Two autocrine loops (IL-2/IL-2Ralpha and IL-15/IL-15Ralpha) and one paracrine stimulation loop that involves IL-9 expression by ATL cells and IL-9Ralpha expression on monocytes are required to maintain viability and proliferation in the smoldering and chronic forms of the disease. These assays examined the differential response profiles for the MIPE library of approved and investigational drugs versus an IL2 dependent and independent matched ATL cell line, with the current submission examining the differential response profiles for drugs on an IL2 independent matched ATL cell line
# Plate log growing ED40515 -IL2 cells: 1000cells/ well in 5uL phenol red free RPMI +5% FBS +1x p/s, Glutamine using 1536 well white griener tissue culture plates and multidrop cassette acoustic dispensing Columns 1 and 3 DMSO Columns 2 and 4, 9.2 uM Bortezomib Incubate 48 hours for celltiter glo 37C with 5%CO2 and 95% humidity with low evaporation lids Dispense 3 uL per well of cell titer glo with multidrop Incubate for 15 minutes at RT Read on VL/2 using Luminesence Wheel (Filter A)
row,Structure (SMILES),Potency
1,CCn1c(-c2nonc2N)nc2c(C#CC(C)(C)O)ncc(OC[C@H]3CCCNC3)c21,33.2 µM (active)
2,COc1ccc(C2=N[C@H](c3ccc(Cl)cc3)[C@H](c3ccc(Cl)cc3)N2C(=O)N2CCNC(=O)C2)c(OC(C)C)c1,33.2 µM (active)
3,CCC(C)n1ncn(-c2ccc(N3CCN(c4ccc(OC[C@H]5CO[C@](Cn6cncn6)(c6ccc(Cl)cc6Cl)O5)cc4)CC3)cc2)c1=O (stereo not given in full),10.5 µM (active)
4,c1ccc(-c2nn3c(c2-c2ccnc4cc(OCCN5CCOCC5)ccc24)CCC3)nc1,26.4 µM (active)
5,OC[C@H](Cc1ccccc1)Nc1nc(Oc2ccc3c(c2)CCC3)nc2c1ncn2Cc1ccc(-c2ccccc2)cc1,4.69 µM (active)
6,CCOc1cc(C(=O)Nc2ccc(Cl)c(-c3nc4ccccc4[nH]3)c2)cc(OCC)c1OCC,18.7 µM (active)
7,NC(=O)c1ccc(-c2nc(-c3ccc4c(c3)OCCO4)c(-c3ccccn3)[nH]2)cc1,20.9 µM (active)
8,CC(C)(C)OC(=O)CN(Cc1ccc(Cl)cc1)Cc1ccc([N+](=O)[O-])s1,29.6 µM (active)
9,CCOc1ccn(-c2ccc(F)cc2)c(=O)c1C(=O)Nc1ccc(Oc2ccnc(N)c2Cl)c(F)c1,23.5 µM (active)
10,COc1nc(-c2ccc3c(c2)OCO3)n(-c2ccc(NC(=O)CSc3ccccc3)cc2)n1,23.5 µM (active)
11,Nc1ncnc2nc(-c3ccc(N4CCOCC4)nc3)cc(-c3cccc(Br)c3)c12,29.6 µM (active)
12,CNC(=O)c1ccccc1Sc1ccc2c(/C=C/c3ccccn3)n[nH]c2c1,16.6 µM (active)
13,COc1ccccc1-c1cccc(-c2c(O)c3cc(C#N)c(Cl)cc3[nH]c2=O)c1,16.6 µM (active)
14,Cn1c(=O)c(F)c(Nc2ccc(I)cc2F)c2c(=O)n(C[C@@H](O)CO)cnc21,26.4 µM (active)
15,CC1(C)SCCN(S(=O)(=O)c2ccc(OCC#CCO)cc2)[C@@H]1C(=O)NO,37.2 µM (active)
16,Nc1nccc(-c2ccc3noc(-c4ccc(Cl)cc4)c3c2)n1,18.7 µM (active)
17,S=C(NCc1ccc2c(c1)OCO2)N1CCN(c2ncnc3c2oc2ccccc23)CC1,3.32 µM (active)
18,COc1ccccc1[C@H](c1cccc2ccccc12)[C@@](C)(C#N)C(=O)N1CCC(c2cccc(C(F)(F)F)c2)CC1,7.43 µM (active)
19,O=c1ncn2nc(Sc3ccc(F)cc3F)ccc2c1-c1c(Cl)cccc1Cl,26.4 µM (active)
20,CC[C@@H](C)[C@H](NC(=O)[C@H](CC1CCCCC1)NC(=O)c1ccno1)C(=O)N1CCC2(CCc3ccccc32)CC1,10.5 µM (active)

row,Structure (SMILES),Potency
1,Cc1ccc(NC(=O)c2cccc(C(C)(C)C#N)c2)cc1Nc1ccc2ncn(C)c(=O)c2c1,26.4 µM (active)
2,Cc1cccc(-c2nn(C(=S)Nc3ccccc3)cc2-c2ccnc3ccccc23)n1,26.4 µM (active)
3,Cc1cnc(Nc2ccc(OCCN3CCCC3)cc2)nc1Nc1cccc(S(=O)(=O)NC(C)(C)C)c1,33.2 µM (active)
4,CC(C)C[C@H](NC(=O)[C@@H](O)[C@H](N)Cc1ccccc1)C(=O)O,6.62 µM (active)
5,CC(C)c1onc(-c2c(Cl)cccc2Cl)c1COc1ccc(/C=C/c2cccc(C(=O)O)c2)c(Cl)c1,33.2 µM (active)
6,O=S(=O)(N=Cc1c(O)ccc2ccccc12)c1cccs1,26.4 µM (active)
7,COc1cc(F)c(F)c(Nc2ccc(I)cc2F)c1NS(=O)(=O)C1(C[C@H](O)CO)CC1,26.4 µM (active)
8,C[C@]1(c2nc3c(C(N)=O)cccc3[nH]2)CCCN1,16.6 µM (active)
9,Cc1cc2c(F)c(Oc3ncnn4cc(OC[C@@H](C)O)c(C)c34)ccc2[nH]1,1.05 µM (active)
10,Cc1ccnc(NS(=O)(=O)c2ccc(NC(=O)Nc3ccc(S(=O)(=O)Nc4nccc(C)n4)cc3)cc2)n1,6.62 µM (active)
11,O=C(O)c1ccc(-c2c[nH]c3ccc(-c4ccccc4)cc23)cc1C1CCCC1,2.35 µM (active)
12,Cc1c(C)c2c(c(C)c1O)CCC(C)(COc1ccc(CC3SC(=O)NC3=O)cc1)O2 (stereo not given),37.2 µM (active)
13,CC(C)(Sc1ccc(CCN(CCCCC2CCCCC2)C(=O)NC2CCCCC2)cc1)C(=O)O,33.2 µM (active)
14,NC(=O)c1ccc(I)c([N+](=O)[O-])c1,16.6 µM (active)
15,CCCc1nc2c(C)cc(-c3nc4ccccc4n3C)cc2n1Cc1ccc(-c2ccccc2C(=O)O)cc1,37.2 µM (active)
16,CNC(=O)c1ccc(C)c(-n2c(C)cc(OCc3ccc(F)cc3F)c(Br)c2=O)c1,26.4 µM (active)
17,CS(=O)(=O)c1cccc(CNc2nc(Nc3ccc4c(c3)CCC(=O)N4)ncc2C(F)(F)F)c1,4.69 µM (active)
18,COc1ccc(-c2c(-c3ccc(O)cc3O)n[nH]c2C)cc1,23.5 µM (active)
19,Oc1cccc(-c2nc(N3CCOCC3)c3oc4ncccc4c3n2)c1,1.32 µM (active)
20,COc1ccc2c3n(c(=NC(=O)c4cccnc4)nc2c1OC)CCN3,23.5 µM (active)
